NadD inh: NadD (S. aureus) enzyme inhibition; inhibition, % at 20 µM; 360,000 tested, 0.78% active; purified NadD enzyme, colorimetric absorbance read-out; AID 602399; in the data active means inhibition above about 26%
rCAG binder: binds r(CAG) RNA repeats | r(CAG) RNA repeat, TO-PRO-1 dye displacement fluorescence | inhibition, % at 3 µM | 370,000 tested, 1.3% active;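 active means inhibition above the plate cutoff, the mean of all test compounds on that plate plus 3 SD, cut at about 35% in these data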;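 further: 0% = DMSO alone and 100% = 100 µM mitoxantrone as full dye displacement; higher means more dye released from RNA so lower well fluorescence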
FAS-TE inh: blocks the thioesterase domain of human fatty acid synthase; P49327; inhibition, % at 15 µM; AID 602261; recombinant FAS-TE, OMFH fluorogenic substrate, fluorescence endpoint; 360,000 tested, 0.67% active;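 active means compounds whose normalised, plate-corrected inhibition of enzyme fluorescence in the single-dose primary screen is 50% or more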;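 further: 0% = DMSO with enzyme and 100% = substrate without enzyme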
Target sequence (P49327 whole entry, looked up, the tested form may be a part): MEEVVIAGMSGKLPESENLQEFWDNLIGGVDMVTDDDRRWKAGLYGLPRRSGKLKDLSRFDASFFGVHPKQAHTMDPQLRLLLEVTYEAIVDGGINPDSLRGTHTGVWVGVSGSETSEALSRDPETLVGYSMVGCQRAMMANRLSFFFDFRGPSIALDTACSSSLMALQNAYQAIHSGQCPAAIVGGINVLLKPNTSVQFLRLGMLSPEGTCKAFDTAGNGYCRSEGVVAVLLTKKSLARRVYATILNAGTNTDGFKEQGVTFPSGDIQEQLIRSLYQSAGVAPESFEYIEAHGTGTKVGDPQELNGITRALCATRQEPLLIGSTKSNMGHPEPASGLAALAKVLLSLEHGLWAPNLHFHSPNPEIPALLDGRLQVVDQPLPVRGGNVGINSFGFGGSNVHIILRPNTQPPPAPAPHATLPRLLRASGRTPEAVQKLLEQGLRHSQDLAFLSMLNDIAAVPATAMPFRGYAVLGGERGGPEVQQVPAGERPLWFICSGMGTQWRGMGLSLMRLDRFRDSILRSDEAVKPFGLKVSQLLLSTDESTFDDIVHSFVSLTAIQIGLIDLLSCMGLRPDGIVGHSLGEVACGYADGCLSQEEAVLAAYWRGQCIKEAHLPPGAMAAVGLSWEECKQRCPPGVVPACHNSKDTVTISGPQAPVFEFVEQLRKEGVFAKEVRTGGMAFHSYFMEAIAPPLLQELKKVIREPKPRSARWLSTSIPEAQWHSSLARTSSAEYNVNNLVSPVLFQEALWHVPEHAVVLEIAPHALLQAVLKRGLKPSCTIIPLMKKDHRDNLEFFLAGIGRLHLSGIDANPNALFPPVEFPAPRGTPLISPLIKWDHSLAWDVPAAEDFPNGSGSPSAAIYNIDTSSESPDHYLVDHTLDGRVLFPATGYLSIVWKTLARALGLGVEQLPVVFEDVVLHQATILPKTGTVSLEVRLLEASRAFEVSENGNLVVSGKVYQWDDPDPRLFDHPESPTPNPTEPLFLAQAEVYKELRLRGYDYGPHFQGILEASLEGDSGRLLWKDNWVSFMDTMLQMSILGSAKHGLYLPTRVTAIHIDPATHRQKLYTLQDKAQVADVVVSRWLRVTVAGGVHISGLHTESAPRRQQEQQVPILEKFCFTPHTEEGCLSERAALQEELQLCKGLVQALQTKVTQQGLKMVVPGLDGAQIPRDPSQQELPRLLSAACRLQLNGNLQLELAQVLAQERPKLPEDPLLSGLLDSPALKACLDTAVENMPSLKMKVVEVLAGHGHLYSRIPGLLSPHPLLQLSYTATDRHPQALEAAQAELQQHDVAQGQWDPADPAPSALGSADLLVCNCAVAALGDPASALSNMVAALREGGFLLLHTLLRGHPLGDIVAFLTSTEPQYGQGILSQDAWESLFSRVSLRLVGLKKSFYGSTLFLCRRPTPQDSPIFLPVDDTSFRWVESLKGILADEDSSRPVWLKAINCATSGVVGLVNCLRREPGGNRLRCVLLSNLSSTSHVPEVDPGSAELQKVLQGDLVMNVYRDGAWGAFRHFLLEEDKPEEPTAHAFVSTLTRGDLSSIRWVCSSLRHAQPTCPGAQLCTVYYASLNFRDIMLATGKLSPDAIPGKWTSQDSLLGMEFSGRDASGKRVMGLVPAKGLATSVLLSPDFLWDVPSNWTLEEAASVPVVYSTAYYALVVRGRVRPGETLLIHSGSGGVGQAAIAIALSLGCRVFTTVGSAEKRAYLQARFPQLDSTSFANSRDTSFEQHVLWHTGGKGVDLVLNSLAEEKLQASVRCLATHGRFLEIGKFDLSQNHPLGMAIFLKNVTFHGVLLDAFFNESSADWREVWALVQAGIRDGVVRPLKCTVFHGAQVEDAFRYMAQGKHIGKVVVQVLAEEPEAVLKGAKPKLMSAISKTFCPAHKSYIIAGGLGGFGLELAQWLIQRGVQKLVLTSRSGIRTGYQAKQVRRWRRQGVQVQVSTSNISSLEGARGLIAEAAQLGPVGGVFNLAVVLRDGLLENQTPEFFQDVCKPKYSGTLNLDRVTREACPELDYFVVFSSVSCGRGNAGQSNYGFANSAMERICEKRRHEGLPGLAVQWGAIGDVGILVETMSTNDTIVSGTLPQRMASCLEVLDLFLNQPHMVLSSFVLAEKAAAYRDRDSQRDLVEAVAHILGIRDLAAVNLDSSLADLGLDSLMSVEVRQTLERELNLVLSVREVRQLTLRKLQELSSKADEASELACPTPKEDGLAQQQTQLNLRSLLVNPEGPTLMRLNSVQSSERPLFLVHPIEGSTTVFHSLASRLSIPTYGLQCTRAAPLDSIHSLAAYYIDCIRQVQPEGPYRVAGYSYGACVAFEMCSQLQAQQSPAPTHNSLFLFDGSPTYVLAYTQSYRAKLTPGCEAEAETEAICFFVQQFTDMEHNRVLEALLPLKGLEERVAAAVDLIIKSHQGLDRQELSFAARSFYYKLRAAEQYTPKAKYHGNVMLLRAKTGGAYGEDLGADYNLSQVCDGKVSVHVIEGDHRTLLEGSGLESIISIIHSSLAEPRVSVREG
NR3A LBD binder: modulators (binders) of human NR3A ligand-binding domain; AID 1259313; NR3A LBD differential scanning fluorimetry, Tm shift; 0% = protein alone, 100% = glycine-bound protein; 340,000 tested, 2.5% active; Tm shift relative to glycine control, % at 25 µM;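 active means melting temperature shift of at least 10% of the positive control shift, at one fixed dose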
rCAG binder conf: r(CAG) RNA repeat binding, confirmation; shares compounds with rCAG binder; TO-PRO-1 dye displacement fluorescence; inhibition, % at 3 µM; 4,300 tested, 70% active; AID 652065;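 active means inhibition above a per-plate cutoff, the mean inhibition of sample wells plus 3 SD, cut at about 35% in these data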;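 further: loss of TO-PRO-1 fluorescence as compound displaces dye from 1x1 AA loop RNA; 0% = DMSO only wells and 100% = 100 µM mitoxantrone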
DNA CAG counter: disrupts DNA CAG TO-PRO-1 complex, flagging rCAG hits; shares compounds with rCAG binder; d(CAG) DNA oligo TO-PRO-1 dye displacement, fluorescence; inhibition, % at 3 µM; 4,300 tested, 94% active;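 active means inhibition above its plate's cutoff, the mean test-well inhibition plus 3 SD, cut at about 4.8% in these data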;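 further: 0% = DNA dye mix with DMSO and 100% = 100 µM mitoxantrone; hits displace the dye from DNA and so lower well fluorescence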
DNA CAG DR: counter-screen for rCAG binders: inhibitors of DNA CAG TO-PRO-1 complex | shares compounds with rCAG binder | DNA CAG/GTC duplex TO-PRO-1 dye displacement fluorescence | IC50, µM | 250 tested, 20% active; in the data active means IC50 below about 10 µM
Numbers without * were called inactive; i = inactive; · = no result given. In the library only some 4.3% were active in any assay of this set; here they are far more common.

SMILES | NadD inh | rCAG binder | FAS-TE inh | NR3A LBD binder | rCAG binder conf | DNA CAG counter | others
Cc1ccc(C(=O)CN(CCCC(N)=O)C(=O)c2ccncc2)cc1 | 1 | 3 | -17 | 0 | · | ·
Cc1ccc(S(=O)(=O)N(C)[C@H]2C[C@H]3c4cc(N5CCOCC5)ccc4CCN3C[C@H]2[C@H](C)O)cc1 | · | 0 | · | · | · | ·
COc1ccc(C=C2c3ccccc3C(=O)c3ccccc32)c(OC)c1 | 1 | 8 | 34 | · | · | ·
CC(C)=CCC/C(C)=C/CNCC(=O)N1c2ccccc2[C@]2(c3ccccc3)C[C@@H]3C(=O)N(C/C=C(\C)CCC=C(C)C)CC(=O)N3[C@H]12 | · | 9 | · | · | · | ·
O=C(Nc1ccc(S(=O)(=O)N2CCOCC2)cc1)c1cc(-c2cc(Cl)ccc2O)n[nH]1 | 18 | 46* | 18 | 36* | 50* | 21*
CC(=O)Nc1ccc(S(=O)(=O)Nc2nc3ccccc3nc2Nc2cccc(S(N)(=O)=O)c2)cc1 | -5 | 52* | -2 | 8 | 37* | 7.6*
COC(=O)[C@H](CC(C)C)N(CCCc1cn(Cc2ccccc2)nn1)S(=O)(=O)c1ccc(F)cc1Br | · | 1 | · | · | · | ·
CC(=O)C1=C(O)C(=O)N(c2cc(C(C)(C)C)on2)C1c1ccc(Br)cc1 (configuration not stated) | 18 | 47* | 10 | -17 | 46* | 13* | DNA CAG DR=i
Cc1ccc([C@H]2C(C(=O)O)=C[C@@H](CC3CCCC3)N2S(=O)(=O)c2ccc(C)cc2)cc1 | 6 | 68* | 4 | -4 | 73* | 27* | DNA CAG DR=i
Cc1cccc(NC(=O)CN2C(=O)N/C(=C/c3ccc(C)s3)C2=O)c1 | 8 | 6 | -27 | -15 | · | ·
COCCCN1CCC2(CCC(c3ccccc3)CC2)C1=O (configuration not stated) | · | -1 | · | · | · | ·
COc1cc([N+](=O)[O-])cc(/C=C2/SC(=S)N(Cc3ccccc3)C2=O)c1O | 8 | 79* | 25 | 5 | 95* | 85*
Cc1ccc(C)c(C(=O)COC(=O)c2cc([N+](=O)[O-])ccc2N2CCOCC2)c1 | -4 | 0 | 46 | 0 | · | ·
Cc1ccccc1CN1CCCCC(NC(=O)c2c(F)cccc2F)C1=O (configuration not stated) | · | 0 | · | · | · | ·
Cn1c(Cc2cccs2)nnc1SCC(=O)Nc1ccc2c(c1)OCCO2 | · | 2 | · | · | · | ·
CCn1nc([N+](=O)[O-])c(C(C#N)c2nc3cc(C(F)(F)F)ccc3s2)c(Cl)c1=O (configuration not stated) | 19 | 94* | -33 | 0 | 87* | 60*
Cc1ccc(S(=O)(=O)Nn2c(O)c(C=C3N=c4ccccc4=N3)sc2=S)cc1 | 7 | 94* | -3 | 7 | 88* | 60*
CC(C)=C1C(=O)NN(c2ccc(F)c(Cl)c2)C1=O | -6 | 83* | -8 | 0 | 19 | 6.8*
O=C1Nc2ccc3sc4ccccc4c3c2C1=O | 1 | 36* | -9 | -6 | 17 | 14*
Cc1cc(S(=O)(=O)NC(=O)[C@H]2O[C@@H](n3ccc(=O)[nH]c3=O)[C@H](O)[C@@H]2O)ccc1Br | · | 5 | · | · | · | ·
N#Cc1cccc(NC(=O)c2ccccc2C(=O)O)c1 | -3 | 2 | -3 | -1 | · | ·
Cc1ccc(C(=O)Nn2c(O)c(C=C3N=c4ccccc4=N3)sc2=S)cc1 | 10 | 58* | -4 | 27* | 40* | 16*
Cc1cc(Nc2cccc(Br)c2)cc(=O)n1-c1cccc(Br)c1 | · | 12 | · | · | · | ·
COc1cc(/C=C2\SC(=S)N(NS(=O)(=O)c3ccccc3)C2=O)cc(OC)c1OC | -1 | 65* | 2 | -8 | 65* | 27*
COc1ccccc1Cc1c(-c2ccc(Cl)cc2)nc2ccc(C)cn12 | · | 18 | · | · | · | ·
SMILES | NadD inh | rCAG binder | FAS-TE inh | NR3A LBD binder | rCAG binder conf | DNA CAG counter | others
COC(=O)[C@]12C[C@H](CC(=O)NCCCCc3ccccc3)C(=O)N(Cc3ccc(Cl)cc3Cl)C1=C[C@H](C1CCCC1)O[C@@H]2C | · | 11 | · | · | · | ·
COC(=O)C1=C(C)N(Cc2cccc(C(F)(F)F)c2)C(=NCc2ccccc2C(F)(F)F)NC1c1cccc(F)c1 (configuration not stated) | · | 3 | · | · | · | ·
O=C(O)c1cc(N/N=C2/CC(c3ccccc3)Oc3ccccc32)ccc1Cl (configuration not stated) | 4 | 46* | 7 | -10 | 62* | 22*
CCOC(=O)N1CCN(C(=O)C[C@H]2C[C@@]3(C(=O)OC)C(=C[C@H](C4CCCC4)O[C@@H]3C)N(CCc3ccc(OC)c(OC)c3)C2=O)CC1 | · | 3 | · | · | · | ·
CNC(=O)c1ccc(Nc2nnc(-c3ccc(O)cc3)c3ccccc23)cc1 | 7 | 1 | -3 | 0 | · | ·
O=C(CN1C(=O)/C(=C/c2ccco2)SC1=S)Nc1ccc(C(=O)O)c(O)c1 | 8 | 93* | 7 | 7 | 85* | 53*
COC(=O)[C@]12C[C@H](CC(=O)NCCC(C)C)C(=O)N(Cc3ccccc3)C1=C[C@H](C1CCCC1)O[C@@H]2C | · | 2 | · | · | · | ·
O=C1/C(=C\c2cccc([N+](=O)[O-])c2O)SC(=S)N1Cc1ccccc1 | 11 | 37* | 18 | 1 | 93* | 78*
CC1CCc2nc3ccc(S(=O)(=O)N4CCC(C(=O)NCc5ccccc5Cl)CC4)cc3c(C(=O)O)c2C1 (configuration not stated) | 14 | 47* | -2 | 2 | 54* | 21*
Cc1ccc(S(=O)(=O)N(CC(=O)Nc2ccccc2C(=O)O)c2ccccc2C)cc1 | -1 | 58* | 1 | -5 | 50* | 15*
O=C(COC(=O)Cc1c(Cl)cccc1Cl)Nc1ccccc1-c1ccccc1 | 0 | -2 | 26 | 2 | · | ·
Cc1ccc(CNC(=O)c2ccccc2NS(=O)(=O)c2ccc(Cl)nc2)cc1 | -6 | 43* | 1 | 3 | 20 | 4
Oc1ccc(N=Nc2ccc(Br)cc2)c(O)c1 | -3 | 9 | -2 | -19 | · | ·
O=C(Nc1ccc(N2CCN(C(=O)c3cccs3)CC2)cc1)c1ccc(Br)o1 | -1 | 5 | 6 | -4 | · | ·
CCOC(=O)Cc1c(C)nc2c(-c3cccc(Br)c3)c[nH]n2c1=O | 6 | 72* | 3 | 3 | 47* | 15*
Cc1ccc(Nc2nnc(SCC(=O)NC(Cc3c[nH]c4ccccc34)C(=O)O)s2)cc1 (configuration not stated) | 12 | 38* | -6 | -1 | 28 | 8.6*
COCCN(CCOC)C(=O)[C@H](CCc1ccccc1)NC(=O)[C@H]1O[C@@H](n2cnc3c(N)ncnc32)[C@H](O)[C@@H]1O | · | -1 | · | · | · | ·
FC(F)(F)c1cccc(NC(=S)NNC(=S)NCc2ccccc2)c1 | 13 | 78* | 17 | 9 | 63* | 33*
CCOC(=O)Cc1csc(NC(=O)Nc2cccc(Cl)c2)n1 | -2 | 53* | 4 | -3 | 17 | 16*
CCOC(=O)[C@]12CCCC=C1N(Cc1ccc(OC)cc1)C(=O)[C@@H]2CC(=O)NCc1ccccc1 | · | 3 | · | · | · | ·
